PubChem BioAssay AID1254 (The Scripps Research Institute Molecular Screening Center, 2008)
The campaign covered roughly 1,200 compounds. About 250 (21%) were called active. Not all results are given here. A number with no mark means an inactive call. No stated cut-off is given here; in the data, active means inhibition above about 20%; inactive means the rest.

These compounds were tested against Neuropeptide Y receptor type 1 (Homo sapiens) (UniProt P25929) (assay: NPY-Y1 receptor antagonists, retest of hits, confirmation, HEK293-CNG cells, membrane potential fluorescence, triplicate (AID 1254;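 further: 0% = vehicle with agonist plus stimulus and 100% = stimulus alone without agonist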)). Conditions: cAMP, at 3.6 µM, stronger effect = higher value, NPY challenge against isoproterenol-raised cAMP.
Neuropeptide Y receptor type 1 (Homo sapiens), sequence (P25929 whole entry, looked up): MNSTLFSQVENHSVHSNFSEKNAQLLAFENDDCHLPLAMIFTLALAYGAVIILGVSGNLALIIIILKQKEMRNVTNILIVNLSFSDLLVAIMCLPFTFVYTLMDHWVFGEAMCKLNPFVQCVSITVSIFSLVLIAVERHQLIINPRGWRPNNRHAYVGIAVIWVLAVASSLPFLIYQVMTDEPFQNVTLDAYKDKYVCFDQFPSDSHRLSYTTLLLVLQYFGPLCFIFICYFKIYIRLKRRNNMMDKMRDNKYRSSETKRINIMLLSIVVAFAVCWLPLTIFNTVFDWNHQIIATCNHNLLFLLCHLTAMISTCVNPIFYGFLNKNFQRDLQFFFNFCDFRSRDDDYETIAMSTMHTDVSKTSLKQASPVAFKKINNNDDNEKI
For `CC(=O)OC(C)C[N+](C)(C)C` (stereo not drawn), the inhibition was 15.3%. Work on `COc1ccccc1C1C2=C(COC2=O)Nc2cc3c(cc21)OCO3` (stereo not drawn) yielded an inhibition of 2.86%. `Cc1ccccc1Nc1scc(-c2ccc(Br)cc2)[n+]1-c1ccccc1C` was tested, and the inhibition was 18.4%. For `O=C(CSc1nnnn1C1CCCC1)Nc1ccc2c(c1)OCCO2`, the inhibition was 10.8%. Work on `CCCCn1nc(C(=O)N2CCc3ccccc32)c2ccccc2c1=O` yielded an inhibition of 3.55%. `CC(C)(C)NCc1cc(Br)ccc1OC1CCCC1` was tested, and the inhibition was 21.6% (active). Compound `O=C(c1cc(-c2ccc(O)cc2)on1)N1CCCc2ccccc21` has an inhibition of 2.54%. In the case of `c1ccc(-c2ccccc2OCCN2CCCCC2)cc1`, the inhibition was 4.72%. `Cc1cc(C)c2[nH]c(=O)c(CN(Cc3ccccc3)C(=S)NCCCN(C)C)cc2c1` showed an inhibition of 15.2%. With `O=C(CN1CCN(c2ncc(C(F)(F)F)cc2Cl)CC1)Nc1ccc2c(c1)OCO2` the inhibition was 12.4%. Compound `NC(N)=N/N=C/c1ccc(OCc2ccc(Cl)cc2Cl)cc1` has an inhibition of 11.7%. `CCOC1CCCCC1NS(=O)(=O)c1ccc(Cl)cc1` (stereo not drawn) showed an inhibition of -0.15%. `CCCC(=O)Nc1nc2ccc(NC(=O)c3c(F)c(F)c(OC)c(F)c3F)cc2s1` was tested, and the inhibition was 6.69%. With `C/C(=N\NC(=S)NCc1ccccc1)c1ccc(Cl)cc1` the inhibition was 4.98%. Compound `CCC(=O)c1c[nH]c(C(=O)NCC2CCCO2)c1` (stereo not drawn) has an inhibition of 0.28%. With `OCC1(CCc2ccccc2)CCN(Cc2ccc3nsnc3c2)CC1` the inhibition was 9.69%. Work on `COc1ccc(CCN(C(=O)COc2ccccc2)c2nc(-c3ccccc3)cs2)cc1OC` yielded an inhibition of 13.1%. In the case of `CS(=O)(=O)N1CCCC(C(=O)N2CCOCC2)C1` (stereo not drawn), the inhibition was -0.5%. Compound `CCS(=O)(=O)n1nc(-c2ccccc2)nc1SCc1ccccc1` has an inhibition of 13.5%. `CCCOc1ccc2c3c(c(=O)oc2c1OCCC)CCC3` was tested, and the inhibition was 5.13%. `O=C1c2cccnc2C(Nc2ccc(S(=O)(=O)N3CCCCCC3)cc2)N1Cc1ccccc1` (stereo not drawn) showed an inhibition of 0.2%. For `Cc1ccc(SCCC(=O)OCC(=O)Nc2ncc(Cl)cc2Cl)cc1`, the inhibition was 5.19%. In the case of `c1ccc2c(NC3C4CC5CC(C4)CC3C5)nc(N3CCOCC3)nc2c1` (stereo not drawn), the inhibition was 25.2% (active). With `Cc1ccc(C(=O)N/C(=C/c2ccc(-c3cccc([N+](=O)[O-])c3)o2)C(=O)NCCCN(C)C)cc1` the inhibition was 9.75%. `CCN1CCN(CCNC(=O)c2ccc(/C=C3/Sc4ccccc4N(Cc4cccc(C)c4)C3=O)cc2)CC1` showed an inhibition of 14.5%. `Cc1ccc(N2C(=O)C3N=NN(CC(=O)N4N=C(c5cccc6ccccc56)CC4c4ccccc4)C3C2=O)cc1` (stereo not drawn) gave an inhibition of 0.57%. For `COC(=O)c1ccc(C(NC(=O)OCc2ccccc2)/C(C)=C/[C@@H](C)C(=O)NCc2ccc(OC)c(OC)c2)cc1` (stereo partly drawn), the inhibition was 15.9%. `CCCSc1nc(NCc2ccco2)c2c3c(sc2n1)COC(C)(CC)C3` (stereo not drawn) showed an inhibition of 10.4%. `Cc1ccc(Cn2c(NC(=O)c3ccco3)nc3ccccc32)cc1` showed an inhibition of 17.4%. `COc1cccc(CNCCc2c[nH]c3ccccc23)c1OCc1ccccc1F` showed an inhibition of 9.73%. With `Cc1ccc(C(=O)C[n+]2cc(-c3ccccc3)n3c2CCCCC3)cc1` the inhibition was 22.1% (active). `COc1ccc(C2Nc3ccccc3C(=O)N2Cc2ccccc2)cc1Cn1nnc2ccccc21` (stereo not drawn) was tested, and the inhibition was 11.8%. In the case of `Cc1ccc2nc(-c3ccccn3)cc(C(=O)Nc3ccc4c(c3)OCO4)c2c1`, the inhibition was 27% (active). Work on `COc1ccc(-c2[nH]nc(-c3ccccc3)c2-c2nc3ccccc3[nH]2)cc1` yielded an inhibition of 13.6%. In the case of `CCCCc1c(O)nc2n(c1=O)CCS2`, the inhibition was 1.41%. `O=C(CSc1nc2cc3c(cc2c(=O)n1CCC1=CCCCC1)OCO3)NCc1ccco1` was tested, and the inhibition was 4.77%. For `CN(C)CCCCCN(C)Cc1cc2ccccc2o1`, the inhibition was 9.51%. For `CCCOC(=O)c1[nH]c2c(c1C)C(=O)CC(c1cccs1)C2` (stereo not drawn), the inhibition was 7.07%. With `Cc1cc(C(C)(C)C)oc1C(=O)N(CC(=O)NC1CCCC1)Cc1ccc(Cl)cc1` the inhibition was 25.8% (active). In the case of `COC(=O)C1=C(Nc2ccc(C)cc2)C=C(C)C(C(=O)OC)C1c1ccc(F)cc1` (stereo not drawn), the inhibition was 19%. `OC(COCCC12CC3CC(CC(C3)C1)C2)CN1CCCCC1` (stereo not drawn) gave an inhibition of 3.08%. In the case of `CCCCCCC(=O)Nc1nc(C)c(-c2csc(Nc3cccc(OC)c3)n2)s1`, the inhibition was 17.8%. `CCOC(=O)CSc1nc2c(sc(=S)n2CCc2ccccc2)c(=O)n1Cc1ccco1` gave an inhibition of 18.3%. Work on `Cc1ccc(-c2cc(C(=O)N3CCc4ccccc4C3)no2)cc1` yielded an inhibition of 10.9%. `CC1CN(CCCOc2ccccc2-c2ccccc2)CC(C)O1` (stereo not drawn) was tested, and the inhibition was 2.5%. With `O=S(=O)(O)c1nc2ccccc2n1Cc1ccc(Cl)cc1` the inhibition was 5.94%. Work on `O=C(Cc1cccs1)N(CC1CCCO1)C1(C(=O)NC2CCCCC2)CCCCC1` (stereo not drawn) yielded an inhibition of 9.42%. Compound `COc1ccc(C(c2nnnn2C2CCCCC2)N2CCN(c3ccccc3F)CC2)cc1` (stereo not drawn) has an inhibition of 15%. Work on `Clc1ccccc1-c1cc(COc2ccc3ccccc3c2)no1` yielded an inhibition of 13.6%. With `COc1cc2c(C(=O)N3CCN(C)CC3)c(CSc3ccccc3)n(C)c2cc1Br` the inhibition was 20.6% (active). With `O=C(NCCc1ccc2c(c1)OCCO2)c1cc2ccccc2o1` the inhibition was 13.2%. For `COC(=O)c1ccc(COC(=O)c2c(C)nn(Cc3ccccc3Cl)c2Cl)o1`, the inhibition was 7.48%. For `Cc1ccc(/C=N/NC(=O)COc2ccccc2-c2ccccc2)cc1`, the inhibition was 11.6%. For `Fc1ccc(-c2nnc(CSc3nnc(-c4ccc5c(c4)OCO5)o3)o2)cc1`, the inhibition was 10.1%. With `CCCCCCCCn1c2c(c(=N)c3c1CCC3)CCCC2` the inhibition was 64.7% (active). Compound `CCc1ccc(CNC(=O)C2CCCN(c3nc4ccccc4o3)C2)cc1` (stereo not drawn) has an inhibition of 13.2%. `Cc1nc(-c2ccccc2)sc1C(=O)/C=C/c1ccccc1` showed an inhibition of 7.83%. For `Oc1ccc(-c2[nH]ncc2-c2nc3ccccc3s2)c(O)c1`, the inhibition was 53% (active). `COc1ccccc1N1CCN(C(=O)CN(Cc2ccc(Cl)cc2)S(C)(=O)=O)CC1` showed an inhibition of 11.6%. With `CC(Oc1ccc2ccccc2c1)C(=O)NNC(=S)NC(=O)c1ccco1` (stereo not drawn) the inhibition was 10.5%. Compound `CC(C)Cn1cnc2c1c(=O)n(CC(O)c1ccccc1)c(=O)n2CC(C)C` (stereo not drawn) has an inhibition of -1.75%. `CC(=O)N1CC(C)c2scc(C)[n+]2-c2ccccc21` (stereo not drawn) was tested, and the inhibition was -0.57%. `CCOC(=O)c1nn(-c2cccc(C)c2)cc1C(=O)c1ccccc1` gave an inhibition of 5.58%. Work on `COc1ccc(C(=O)CSc2nnc(COc3ccccc3)n2Cc2ccco2)cc1` yielded an inhibition of 5.39%. Work on `CC(Nc1nc(N2CCN(CCO)CC2)nc2ccccc12)c1ccccc1` (stereo not drawn) yielded an inhibition of 4.06%. In the case of `O=C(NCCCN1CCOCC1)c1cnn2c(-c3ccccc3)cc(-c3ccccc3)nc12`, the inhibition was 25% (active). `CCOC(=O)N1CCN(S(=O)(=O)c2ccc(C(=O)Nc3ccc(F)cc3F)cc2)CC1` showed an inhibition of 2.56%. Compound `O=C(/C=C/c1ccco1)Nc1cccc(-c2nc3ccccc3[nH]2)c1` has an inhibition of 2.58%.
